Out of some 340,000 compounds screened, about 6,400 (1.9%) were called active. About 4% were inconclusive and are not listed. The call rests on the fitted dose curve; in most records, active means well fitted falling curve with a large enough effect; inconclusive means small, poorly fitted or top-dose-only effect; inactive means no such curve, though single readings can be large or run the other way. The entries come from a sample that favours actives as a whole. Where a call stands in place of a potency, no number is given.
Potency means the concentration at half of the fitted maximal effect.

This test deals with ATP-dependent Clp protease proteolytic subunit (Bacillus subtilis (strain 168)) (UniProt P80244). Kind of test: qHTS Assay for Activators of ClpP. Further: the source files actives as falling curves though it sought activators and does not explain the sign; nearly all actives have a fitted effect of over 65% in size. Conditions: purified B. subtilis ClpP, FRET peptide cleavage, 20 min; series mostly up to 57.5 µM. In short, it runs like this: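 Purified B. subtilis ClpP, 10 microg/mL final in Tris/HCl pH8 with KCl, BSA, glycerol and Tween-20, cleaved an Abz/nitrotyrosine-quenched decapeptide. Fluorescence (ex 320, em 430) was read at 0 and 20 min at room temperature. Delta was normalized to 5.8 microM ADEP and DMSO/no-enzyme controls.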
Sequence of ATP-dependent Clp protease proteolytic subunit (Bacillus subtilis (strain 168)) (P80244 whole entry, looked up): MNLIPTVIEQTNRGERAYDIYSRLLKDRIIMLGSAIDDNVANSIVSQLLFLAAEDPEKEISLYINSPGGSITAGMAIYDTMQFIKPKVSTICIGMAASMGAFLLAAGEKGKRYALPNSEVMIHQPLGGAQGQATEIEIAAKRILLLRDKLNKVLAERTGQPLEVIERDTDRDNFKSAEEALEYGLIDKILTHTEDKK
In general terms: qHTS replaces the single test concentration by a dilution series.
Turning to `O=C(Cc1ccccc1)Nc1sc2c(c1C(=O)Nc1ccc(Br)cc1)CCC2`, the Potency result is “inactive”.

For `O=C1COc2ccc(C(=O)COC(=O)c3ccccc3Cl)cc2N1`, the Potency entry was “inactive”.

On to `COc1cc2[nH]c(=O)n(Cc3ccc(C(=O)NC4CCN(Cc5ccccc5)CC4)cc3)c(=O)c2cc1OC`, for which the Potency result is “inactive”. Under `COc1ccc(C(C(=O)NCc2ccccc2)n2c(=O)c(-c3ccccc3)nc3ccccc32)cc1` (stereo unspecified) stands 28.2 µM (active). The entry for `O=C(Nc1ccccc1)c1ccc(NC(=O)c2cccs2)cc1` is “inactive”. Take `CC(C)C[C@@H](COCc1ccc(Cl)cc1)N1CCN(C(=O)c2ccc(Cl)cc2Cl)CCC1=O`: the Potency entry was “inactive”.

Consider `Cc1nc2c(OCC(=O)C(C)(C)C)cccn2c1N(C)Cc1cccs1`, for which the Potency result is “inactive”.

Consider `O=S1(=O)CC(N2CCSCC2)CN1Cc1cn(Cc2cccc(Cl)c2)nn1` (stereo unspecified), for which the Potency result was “inactive”. The figure for `C=C(C)CSc1nc(N)c2c3c(sc2n1)CCC3` is 12.6 µM (active). Under `CC(c1ccco1)N(C(=O)c1ccc(S(=O)(=O)N2CCCCC2)cc1)c1ccccn1` (stereo unspecified) stands “inactive”; under `CCOC(=O)N(C)c1c(CC)nc2c(OCc3ccccc3C(=O)OC)cccn12`, “inactive”; under `CN1C(=O)c2ccc(NC(=O)C3CCCCC3)cc2C1=O`, 31.6 µM (active).

As for `NS(=O)(=O)c1ccc(NC(=O)COC(=O)C2(c3ccc(F)cc3)CCCC2)cc1`, the Potency is 28.2 µM (active). Under `COc1ccc(CSc2nnnn2-c2ccc(C(=O)O)cc2)cc1` stands “inactive”. In the case of `O=C(Nc1ccccc1-c1nnn(CC(=O)N2CCN(c3ccccc3)CC2)n1)c1cccs1`, the Potency entry is “inactive”. Under `O=C(C[C@H]1C[C@H]2c3cc(NS(=O)(=O)c4ccc(F)cc4)ccc3O[C@H]2[C@H](CO)O1)NCc1cc(F)ccc1F` stands “inactive”. The entry for `CCc1ccc(-c2cc3c(=O)n(CC(=O)NCCCN4CCN(Cc5ccccc5)CC4)nc(C)n3n2)cc1` is “inactive”; for `O=C(OC1CCOC1=O)c1ccc(-c2nc3ccccc3s2)s1` (stereo unspecified) it is 17.8 µM (active); for `C#CCN(C[C@@H]1[C@@H](OC(=O)NC2CC2)[C@@H](OC(=O)NC2CC2)Cn2c(=O)ccc(=O)n21)S(=O)(=O)c1ccc(C)cc1` it is “inactive”. The entry for `O=C(NC(c1ccc(-c2ccccc2)cc1)c1cnccn1)C1CCN(CCOc2ccc(Cl)cc2Cl)CC1` (stereo unspecified) is “inactive”.

Regarding `CC[C@@H]1CC2=C(C(=O)OC(C)(C)O2)[C@@H](CC)O1`, the Potency entry was “inactive”. The entry for `Cc1cccc(C)c1Cn1c(C)c(C(=O)NCc2cccc(Cl)c2)sc1=O` is “inactive”; for `COC(=O)[C@]12CCCCC=C1N(Cc1ccc3c(c1)OCO3)C(=O)[C@H](CC(=O)N1CCOCC1)C2` it is “inactive”. The figure for `O=C(NCCCN1CCOCC1)c1cnn2c(-c3ccccc3)cc(-c3ccccc3)nc12` is 15.8 µM (active); for `CCc1nc2c(OCCOc3ccccc3)cccn2c1N(C=O)Cc1ccc(OC)cc1` it is “inactive”. For the molecule `Cc1ccc(-c2nc(=N)sn2Cc2ccccc2)cc1`, the Potency entry is “inactive”. Under `COc1cc(Cl)c(C)cc1NC(=O)[C@@H]1CCCN1C(=O)c1cccs1` stands “inactive”; under `Cc1cccc(C(=O)Nc2ccc(-c3nc4ncccc4o3)cc2C)c1`, 35.5 µM (active); under `O=C(Nc1ccc([N+](=O)[O-])cc1)c1cnn2c1NC(=C1CC1)C=C2C(F)F`, “inactive”.

For the molecule `Cc1cc(Br)cn2c(Cc3cccc(F)c3)c(-c3cccc(Br)c3)nc12`, the Potency result is “inactive”. The figure for `COc1ccc(-c2cc(C(=O)n3cnc4ccccc43)c3ccccc3n2)cc1` is 31.6 µM (active). The figure for `COc1nc(N=C(N)N)nc2c(C)cccc12` is 3.16 µM (active); for `CNc1cncc(-c2cccc(C(=O)N3CCOCC3)c2)n1` it is “inactive”. The entry for `Cc1cc2nn(-c3ccc(Cl)cc3)nc2cc1NC(=O)C(C)C` is “inactive”; for `COc1ccccc1-c1sc2ccccc2c1-c1ccc(C(C)=O)cc1` it is 28.2 µM (active). For the molecule `COCCNC(=O)C1(C)CCCN(Cc2cccc(F)c2)C1` (stereo unspecified), the Potency result was “inactive”.

As for `CC(C)(C)NC(=O)C(c1ccco1)N(Cc1ccc2c(c1)OCO2)C(=O)Cn1nnc2ccccc21` (stereo unspecified), the Potency entry was “inactive”.

As to `CCC(=O)N(Cc1cc2ccccc2[nH]c1=O)c1ccc(OC)cc1`, the Potency entry was “inactive”.

`Cc1ccccc1CN1C(=O)CSCC1(C)C(=O)Nc1c(C)cccc1C` (stereo unspecified): the Potency entry was “inactive”. The entry for `CCOC(=O)c1ccc(NC(=O)CNC(=O)c2ccco2)cc1` is “inactive”.

With `CCOC(=O)[C@]12CCCC=C1N(CCC1=CCCCC1)C(=O)[C@H](CC(=O)N1CCN(C(=O)c3ccco3)CC1)C2`, the Potency entry is “inactive”.

`COCCNc1nc(NCc2ccc(NC(C)=O)cc2)c2sccc2n1`: the Potency result is “inactive”. The entry for `COc1ccc(OCCCCN2CCC(C)CC2)cc1` is “inactive”; for `COC(=O)[C@]12CCCCC=C1N(Cc1ccc3c(c1)OCO3)C(=O)[C@H](CC(=O)NCc1cccs1)C2` it is “inactive”.

Consider `O=C(Nc1ccc(NC(=O)c2cccs2)cn1)c1ccco1`, for which the Potency entry was “inactive”. The entry for `CCCCC(O)C1=C[N+](=O)CC=C1` (stereo unspecified) is “inactive”; for `CCCCCCCCN1C(=O)[C@H](CC(=O)NCC23CC4CC(CC(C4)C2)C3)C[C@@]2(C(=O)OC)CCCCC=C12` it is “inactive”; for `CC(=O)Nc1cccc(C(=O)OCC(=O)c2ccc3c(c2)OCO3)c1` it is 12.6 µM (active). The entry for `CCc1nc2c(OCc3ccc(C(F)(F)F)cc3)cccn2c1N(C)C(=O)CC(C)C` is “inactive”.

Turning to `COc1ccc(Cl)cc1NC(=O)NCC1CCN(Cc2ccccc2F)CC1`, the Potency entry was “inactive”. Consider `CCSC1(SCC)N=C(N)C2(C#N)C(c3ccccc3)NC(C)=CC12C#N` (stereo unspecified), for which the Potency was 15.8 µM (active).

Regarding `CC(=O)N1Cc2cc(C(=O)NCc3cccc(F)c3)nc(-c3cccc(C4=CCCCC4)c3)c2[C@H]1CCO`, the Potency result was “inactive”. The entry for `Fc1cccc(Cc2c(-c3ccc(Cl)cc3)nc3ccc(Cl)cn23)c1` is “inactive”; for `CC1(c2cccc(Br)c2)NC(=O)N(CC(=O)NCCC2=CCCCC2)C1=O` (stereo unspecified) it is “inactive”. The entry for `CC(C)(C(=O)N1CCC1(C)C(=O)NS(=O)(=O)c1ccc(Br)cc1)c1ccccc1` (stereo unspecified) is “inactive”.

Turning to `COc1ccc(-c2nc(SCC(=O)N3CCCCC3C)n[nH]2)cc1` (stereo unspecified), the Potency result was “inactive”. Under `Cc1ccc(S(=O)(=O)NNC(=O)Nc2cccc3ccccc23)cc1` stands 14.1 µM (active); under `N#Cc1cccc(NC(=O)c2cc(C3CCCCN3C(=O)CCc3ccccc3)on2)c1` (stereo unspecified), “inactive”. The entry for `CC(C)(C)c1nc2ccccc2c(=O)n1N1C(=O)c2ccccc2C1=O` is “inactive”. Under `Cn1c(=O)n(Cc2ccco2)c(=N)c2c3c(sc21)CCCC3` stands “inactive”; under `O=C(Nc1cccc2cccnc12)c1ccc2sc([C@H]3C[C@H](O)[C@@H](CO)O3)nc2c1`, “inactive”; under `O=C(COc1coc(CN2CCN(c3ccccc3)CC2)cc1=O)Nc1ccccc1F`, “inactive”. On to `CC(C)c1ccc(Cn2c(COc3ccccc3)nc3ccccc32)cc1`, for which the Potency result was “inactive”.

Take `Nc1nc(N)c(N=O)c(N)n1`: the Potency result was “inactive”. Under `CC(C)n1c(-c2cccs2)nc2ccccc21` stands 3.98 µM (active); under `O=C(OCc1cn([C@H]2C[C@H](c3ccccc3)N(C(=O)c3cccs3)C[C@@H]2O)nn1)c1ccccc1`, “inactive”; under `O=C(c1ccc(Cl)cc1)n1cnc2ccccc21`, “inactive”. The figure for `O=C(N/N=C\c1ccc(Br)cc1)c1ccc(Cn2cccn2)o1` is 25.1 µM (active); for `COc1ccc(CNc2nc(-c3ccc(Cl)cc3)cc(C(F)(F)F)n2)cc1` it is “inactive”; for `CC1(C)OC(=O)C2=C(C[C@@H](C3CC3)O[C@H]2CCc2cccc(Cl)c2)O1` it is “inactive”.

With `CC1(C(=O)Nc2ccc3c(c2)OCCO3)CCN1C(=O)Cc1cc(F)ccc1F` (stereo unspecified), the Potency result was “inactive”. For `CCc1nc2ccc(C(=O)NC3CCN(Cc4ccccc4)CC3)cn2c1N(CC)CCOC`, the Potency result is “inactive”. The figure for `O=C(O)c1ccc(CSc2nc3cccnc3n2Cc2cccc(F)c2)cc1` is 31.6 µM (active); for `O=C(NCc1cccnc1)Nc1ccccc1F` it is “inactive”; for `Cc1cc(=O)oc2cc(OCC3CC(c4ccccc4Cl)=NO3)ccc12` (stereo unspecified) it is 28.2 µM (active). Under `CO[C@@H]1CN(C)C(=O)c2cc(NC(=O)Nc3cc(F)ccc3F)ccc2OC[C@H](C)N(C(=O)c2ccccn2)C[C@@H]1C` stands “inactive”; under `Cc1ccc(OCC(=O)Nn2cnc3ccccc32)cc1`, “inactive”; under `CCCCCn1nnnc1-c1nc2cc3ccccc3cc2[nH]c1=O`, “inactive”. Consider `N#Cc1ccccc1-n1c(N)c(C(=O)N2CCCC2)sc1=S`, for which the Potency entry is “inactive”. Under `Nc1nc2ncccn2c1-c1ccccc1` stands “inactive”; under `CCn1c2ccccc2c2cc(NC(=O)COc3ccc(C)cc3C)ccc21`, “inactive”; under `C[C@@H]1CN([C@H](C)CO)C(=O)c2cc(-c3ccc(F)cc3)cnc2O[C@H]1CN(C)C(=O)c1ccc(F)cc1`, “inactive”. The figure for `Cc1ccc(-c2cn3c(n2)sc2cc(C(=O)NCCCc4ccccc4)ccc23)cc1` is 15.8 µM (active); for `Nc1ncnc2c1ncn2[C@@H]1O[C@H](CNC(=O)[C@H](N)Cc2cccnc2)[C@@H](O)[C@H]1O` it is “inactive”; for `CC(C)(C(=O)NO)c1ccccc1` it is “inactive”. The entry for `COc1ccc(-c2cc3ccc(OCc4nn[nH]n4)cc3oc2=O)cc1` is “inactive”; for `CCCCCC(=O)N1CCN(S(=O)(=O)c2ccc3c(c2)OCCCO3)CC1` it is 28.2 µM (active).

Regarding `O=C(Nc1cc(Br)ccc1F)c1nc[nH]c1C(=O)NCc1ccccc1`, the Potency result is “inactive”. Regarding `CC(C)C1CC2=C(C(=O)OC(C)(C)O2)C(c2ccc(F)cc2)O1` (stereo unspecified), the Potency entry was “inactive”. On to `CC(C)CC1C(=O)N(Cc2cn(CC3CCCCC3)nn2)CCS(=O)(=O)N1Cc1ccc(-c2ccc(Cl)cc2)cc1` (stereo unspecified), for which the Potency result is “inactive”. The entry for `COc1nc(NCc2ccc(Cl)cc2)nc(OC)n1` is “inactive”; for `COC(=O)c1ccc(Sc2ccc(F)cc2)c(N)c1` it is 28.2 µM (active); for `Cc1ccc2[nH]c(=O)c(COC(=O)c3ccccn3)cc2c1` it is “inactive”. The figure for `Cc1ccc2nc(-c3ccc(SCC(=O)Nc4cc(C)on4)nc3)[nH]c2c1` is 31.6 µM (active); for `Cn1ncc(Br)c1C(=O)NCc1cccs1` it is “inactive”; for `COc1ccc(NC(=O)C2Cc3c(-c4cccc(NC(C)=O)c4)ccnc3O2)cc1OC` (stereo unspecified) it is “inactive”. Turning to `CC1CCCN(c2nc3c(S(=O)(=O)c4ccc(C(C)C)cc4)nnn3c3ccsc23)C1` (stereo unspecified), the Potency result was “inactive”. Under `CC1=C2C(=O)OC(c3ccoc3)C2(C)CCC1` (stereo unspecified) stands 25.1 µM (active); under `NCCCCC(C(=O)O)N(C(=O)OCc1ccccc1)C(=O)OCc1ccccc1` (stereo unspecified), “inactive”.

For the molecule `COC(=O)c1cc(OC)c(OC)cc1NC(=O)C1CCCO1` (stereo unspecified), the Potency is 20 µM (active). The entry for `CC(C)CN1CCC1(C)C(=O)Nc1ccc(OC(F)F)cc1` (stereo unspecified) is “inactive”.

(Values after PubChem BioAssay AID651965 (National Center for Advancing Translational Sciences (NCATS), 2013).)
